Compound activity from PubChem.
Rows were chosen to be rich in hits. Some 2.2% of all compounds tested hit in one or more screens of this group.
HTR5A ag = activates human HTR5A in OPRM1-OPRD1 agonist counter-screen. P47898. HTR5A agonist assay, luminescence, cell-based. activation, % at 9.3 µM. actives 0.61% (n = 340,000). AID 504692; in the data active means activation mostly above about 9.5%, no sharp cut-off; inactive means mostly below about 7.6%;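 further: 0% = cells with vehicle only and 100% = reference agonist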
HTR5A inv ag = inverse agonist of human HTR5A in OPRM1-OPRD1 counter-screen; P47898; HTR5A cell line, luminescence, inverse agonism; inhibition, % at 9.3 µM; actives 0.083% (n = 340,000); AID 504634; in the data active means inhibition mostly above about 23%, no sharp cut-off; inactive means mostly below about 18%;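 further: 0% = cells with DMSO and 100% = no-cell wells with DMSO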
MOR-DOR inv ag-1 = inverse agonist of human OPRM1-OPRD1 heterodimerization. P35372+P41143. cell-based MOR-DOR heterodimer luminescence, inverse agonism. inhibition, % at 9.3 µM. actives 0.21% (n = 340,000); in the data active means inhibition above about 22%, passing the limit was not always enough;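 further: 0% = cells with DMSO and 100% = wells without cells with DMSO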
Target sequence (P35372 whole entry, looked up): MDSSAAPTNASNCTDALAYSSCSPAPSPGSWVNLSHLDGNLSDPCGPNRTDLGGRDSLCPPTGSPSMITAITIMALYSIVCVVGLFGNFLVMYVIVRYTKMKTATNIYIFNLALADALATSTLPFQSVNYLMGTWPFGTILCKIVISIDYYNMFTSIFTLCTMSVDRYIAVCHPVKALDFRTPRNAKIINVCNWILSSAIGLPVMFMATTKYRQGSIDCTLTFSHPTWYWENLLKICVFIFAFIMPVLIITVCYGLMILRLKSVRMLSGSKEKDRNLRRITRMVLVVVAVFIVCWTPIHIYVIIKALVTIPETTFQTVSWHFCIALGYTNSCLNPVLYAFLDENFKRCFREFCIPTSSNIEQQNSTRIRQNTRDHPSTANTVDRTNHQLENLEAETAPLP
Target sequence (P41143 whole entry, looked up): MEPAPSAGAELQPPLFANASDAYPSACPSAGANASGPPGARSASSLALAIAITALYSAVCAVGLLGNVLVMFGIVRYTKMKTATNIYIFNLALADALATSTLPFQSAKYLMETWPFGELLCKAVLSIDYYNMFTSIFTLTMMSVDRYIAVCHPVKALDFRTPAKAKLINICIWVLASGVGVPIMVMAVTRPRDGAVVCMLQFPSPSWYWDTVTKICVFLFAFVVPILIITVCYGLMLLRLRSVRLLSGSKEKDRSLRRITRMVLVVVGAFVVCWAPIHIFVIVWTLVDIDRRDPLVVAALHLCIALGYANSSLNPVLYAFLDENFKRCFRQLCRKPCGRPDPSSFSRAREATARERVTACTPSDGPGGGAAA
MOR-DOR ag = OPRM1-OPRD1 heterodimerization agonism | AID 504326 | actives 0.3% (n = 340,000) | activation, % at 9.3 µM | cells, luminescence; in the data active means activation above about 18%;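 further: 0% = vehicle-treated cells and 100% = reference agonist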
sPLA2-III inh = Blocks human group III sPLA2 activity | Q9NZ20 | QFRET BODIPY PC-A2 liposome hydrolysis, fluorescence | inhibition, % at 12.2 µM | actives 0.56% (n = 370,000);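 active means inhibition above mean plus 3 SD of compounds lying within the high and low control bounds, cut at about 19% in these data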;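 further: 0% = median of test compound wells and 100% = no enzyme DMSO wells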
m5-HT2A agonist = activates the mouse 5-HT2A serotonin receptor; CHO-K1 mHTR2A beta-arrestin complementation, luminescence; percent of 30 µM serotonin response; activation, % at 7.6 µM; actives 0.66% (n = 360,000);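 active means activation above a run cutoff, the mean activation of all tested compounds plus 3 SD, cut at about 14% in these data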;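 further: 0% = plate median of compound wells and 100% = 30 µM serotonin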
MOR-DOR inv ag-2 = counter-screen for HTR5A inverse agonists: OPRM1-OPRD1 heterodimerization inverse agonism. shares compounds with HTR5A inv ag. U2OS counter-screen cells, complementation luminescence. inhibition, % at 9.3 µM. 190 tested, under 10 active;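 further: 0% = cells with DMSO and 100% = wells without cells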
HTR5A inv confrm = confirmation of human HTR5A inverse agonists; AID 504916; inhibition, % at 9.3 µM; 190 tested, under 10 active; HTR5A-expressing cells, inverse agonism, luminescence; shares compounds with HTR5A inv ag;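 further: 0% = cells with DMSO and 100% = no cells with DMSO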
Numbers without * were called inactive; i = inactive; / = no result given. Unless noted, how the calls were made is not given here.

SMILES | HTR5A ag | HTR5A inv ag | MOR-DOR inv ag-1 | MOR-DOR ag | sPLA2-III inh | m5-HT2A agonist | MOR-DOR inv ag-2 | HTR5A inv confrm
CCN(CC)c1ccc2nc3ccc(N)cc3[n+](-c3ccccc3)c2c1 | -14.2 | 35.6* | 14.6 | -2.7 | 18.7 | -8.2 | -4.1 | 36.8
CC(C)CC1Nc2ncnc(N3CCN(c4ccccn4)CC3)c2N(Cc2ccc(Cl)cc2)C1=O (stereo unspecified) | 3.2 | 40.2* | -15.5 | 2.7 | -2.7 | -15.9 | -26.6 | 12.9
COc1cc(/C=C2/SC(=S)N(c3c(C)n(C)n(-c4ccccc4)c3=O)C2=O)ccc1O | -12.3 | 27.6* | 32.7 | -6.9 | -3.4 | -4.0 | -4.3 | 5.7
CN(CCO)c1cccc2c1S(=O)(=O)N(Cc1cn(Cc3cccc(F)c3)nn1)Cc1ccccc1O2 | / | / | / | / | 4.9 | / | / | /
O=C(NCC1CCN(C(=O)C(=O)c2cccs2)CC1)c1cccnc1 | / | / | / | / | 5.8 | / | / | /
Cc1nc2cc(C(F)(F)F)ccc2n1C1CCN(CC(=O)N2CCCC2)CC1 | 3.6 | 13.4 | 6.2 | -1.2 | 1.0 | -3.0 | / | /
COC(=O)C1=CC(=O)C=C(OC)[C@@]12Oc1cc(C)cc(OC)c1C2=O | / | / | / | / | 7.5 | / | / | /
C[C@@H]1OC(C2CCCCC2)N(C)[C@H]2C[C@H]3c4[nH]c5cccc(-c6cccc(F)c6)c5c4CCN3C(=O)[C@@H]12 (stereo partly specified) | / | / | / | / | 5.7 | / | / | /
CC(=O)Nc1sc2c(c1-c1nc3ccccc3s1)CCCNC2 | / | / | / | / | 15.5 | / | / | /
CC(C)(C)OC(=O)NCCc1nnc(SCC(N)=O)o1 | -5.0 | 48.8* | 14.3 | -2.9 | 7.8 | 0.2 | -18.5 | 3.9
CSc1ccc(/C=C/c2ccc3cccc(O)c3n2)cc1 | -8.8 | 23.6* | -12.2 | 2.4 | 16.9 | -9.0 | -21.0 | 16.7
COc1ccc(CC(=O)Nc2ccc(C)cc2S(=O)(=O)N2CCOCC2)cc1OC | / | / | / | / | -3.2 | / | / | /
CCOc1cc(C(c2c(C)[nH][nH]c2=O)c2c(C)[nH][nH]c2=O)cc([N+](=O)[O-])c1O | -8.1 | 28.7* | 34.5 | -7.6 | 10.4 | 1.0 | 41.7* | 15.3
COc1cc2nc(C3CCC3)nc(N3CCN(c4ccccn4)CC3)c2cc1OC | 1.2 | 52.2* | 7.6 | -1.4 | / | -6.4 | -22.7 | -2.2
CC(Sc1nc(N)cc(=O)[nH]1)C(=O)NC1CCCCC1 (stereo unspecified) | -3.4 | 3.7 | 0.2 | -0.1 | 3.0 | 0.8 | / | /
COc1ccc(CN2C(=O)C(Cc3ccccc3)Nc3ncnc(N4CCN(c5ccccc5)CC4)c32)cc1 (stereo unspecified) | -14.8 | 43.7* | 40.6 | -8.8 | -1.8 | -21.9 | 20.7 | 55.3*
O=C(COc1coc(CN2CCc3ccccc3C2)cc1=O)Nc1ccc(F)cc1F | -25.8 | 63.1* | 14.2 | -2.7 | -3.9 | -2.5 | -14.2 | 8.6
COc1ccc(Oc2c(-c3cccs3)cnn(-c3ccc(C)cc3)c2=O)cc1 | / | / | / | / | -1.7 | / | / | /
CC(=O)N1C2CCCCC2S[C@H]2CCCCC21 (stereo partly specified) | 0.2 | 33.7* | 21.2 | -3.5 | 0.7 | -1.5 | -17.8 | -19.3
Cn1nc(OCCOc2ccccc2)ccc1=O | -16.4 | 39.8* | 11.8 | -2.4 | -1.0 | -3.9 | -25.0 | -1.0
Cc1ccc(NC(=O)CNC(=O)COc2ccccc2)nc1 | -19.9 | 48.6* | 13.1 | -2.5 | -1.1 | -8.3 | i | -5.4
NNc1nc(Nc2ccccc2)nc(N2CCCCC2)n1 | -9.4 | 34.5* | -20.9 | 3.6 | 0.3 | -12.6 | -23.6 | -156.8
C/C(=N\NC(=S)NCc1ccccc1)c1ccc2ccccc2c1OC(F)F | -22.0 | 54.2* | -11.1 | 2.1 | -8.8 | -12.3 | -24.2 | 4.5
CCN=C1NC(c2ccc(Cl)cc2)C(C(=O)OC)=C(C)N1Cc1cccc(C(F)(F)F)c1 (stereo unspecified) | / | / | / | / | -1.4 | / | / | /
CC(Sc1ncccn1)C(=O)NC1CCCC1 (stereo unspecified) | 9.3 | 36.6* | 15.4 | -4.1 | 14.6 | -8.2 | -12.3 | -87.5
SMILES | HTR5A ag | HTR5A inv ag | MOR-DOR inv ag-1 | MOR-DOR ag | sPLA2-III inh | m5-HT2A agonist | MOR-DOR inv ag-2 | HTR5A inv confrm
O=C(O)C1CCCCC1C(=O)NCCc1ccc(Cl)cc1 (stereo unspecified) | 3.5 | -4.8 | -1.4 | 0.3 | 7.7 | 6.8 | / | /
COc1ccc(Cl)cc1C(=O)NNC(=O)CSc1nnc2ccccn12 | -9.6 | 27.0* | 8.7 | -1.7 | 3.9 | 5.4 | -36.8 | -2.3
C=CCn1c2ccccc2c2nnc(SCCN3CCCCC3)nc21 | -1.1 | 4.0 | 9.1 | -2.0 | -8.4 | -7.0 | / | /
NC(=O)c1ccc(NC(=O)CN2CCOCC2)cc1 | -8.9 | 33.7* | 6.0 | -1.2 | -0.6 | 6.8 | 43.3* | 21.8
Cc1ccc(O)c(NC(=S)NC(=O)c2ccccc2Cl)c1 | -7.6 | 21.4* | 12.7 | -2.4 | 3.0 | -3.1 | 3.7 | -19.1
C[C@@H]1C[C@H]2[C@@H](Cc3ccccc3)C(=O)N3[C@H](c4ccccc4)[C@H](C)C[C@H]3[C@@H](Cc3ccccc3)C(=O)N2[C@@H]1c1ccccc1 | / | / | / | / | 1.9 | / | / | /
COc1ccc(O)c(/C=N/NC(=O)c2cccc(N3CCCC3=O)c2)c1 | 9.1 | -24.2 | 6.6 | -1.2 | 1.0 | 1.0 | / | /
O=C(NCCc1ccccc1Cl)[C@@H]1CCCN1C(=O)[C@@H](NC(=O)N1CCOCC1)c1ccccc1 | / | / | / | / | 11.4 | / | / | /
CC1CC(C)CN(c2ncc3c(n2)CC(c2ccc(Cl)cc2)CC3=O)C1 (stereo unspecified) | -9.7 | 31.5* | 3.7 | -0.7 | 14.0 | 5.7 | -13.2 | -8.7
CCCCNC(=O)C[C@H]1C[C@@]2(C(=O)OC)C(=C[C@H](C(C)C)O[C@@H]2C2CC2)N(Cc2ccc(Cl)cc2Cl)C1=O | / | / | / | / | -1.1 | / | / | /
Cc1nonc1CN(C)C(=O)c1cc(COc2ccc(F)cc2Cl)on1 | 1.6 | 41.2* | 1.2 | -0.2 | -8.7 | 0.9 | -83.7 | 18.3
COCCN1Cc2cc(C(=O)OC)c3c(c2C1=O)c1cc(OC)ccc1n3C(=O)c1ccccc1 | / | / | / | / | 1.3 | / | / | /
COP(N)(=O)C(CC(C)C)NC(=O)OCc1ccccc1 (stereo unspecified) | / | / | / | / | 4.5 | / | / | /
COc1ccc(Cl)cc1Cn1c(C)c(C(=O)N(C)Cc2ccc(F)cc2)sc1=O | / | / | / | / | -6.8 | 5.9 | / | /
Cc1ccc(C)c(S(=O)(=O)NCc2cccnc2)c1 | -3.1 | -27.1 | 10.9 | -1.9 | -2.6 | -0.9 | / | /
COc1cccc(CNCCc2c[nH]c3ccccc23)c1OCc1ccc(F)cc1 | 1.6 | -13.9 | -78.6 | 13.2 | -14.2 | -4.0 | / | /
CC(=O)Oc1cccc(C(=O)Nc2c[nH]c(=O)[nH]c2=O)c1 | / | / | / | / | -2.9 | 5.3 | / | /
